Most compounds without a hit are left out; they make up all but 1.8% or so of the library.
BH1578 lux ind – inducers of Vibrio cholerae quorum light production without autoinducers, primary screen, BH1578 luxS cqsA deficient, single point. 350,000 tested, 0.16% active. AID 588436, 2011. V. cholerae BH1578 lux reporter, luminescence, 6 h. activation, % at 18.7 µM; in the data active = activation mostly above about 9.7%, no sharp cut-off
CCHF vOTU inh – CCHFV vOTU protease inhibitors, primary screen, biochemical, Pep-AMC substrate, fluorescence; 370,000 tested, 0.55% active; AID 651958, 2012; inhibition, % at 11.5 µM; Crimean-Congo hemorrhagic fever virus L polyprotein viral ovarian tumor (vOTU) protease …; in the data active = inhibition above about 30%
VHR inh abs – VHR1 phosphatase inhibitors, primary screen, biochemical, absorbance, uHTS; AID 1654, 2009; 290,000 tested, 0.52% active; recombinant VHR phosphatase, pNPP absorbance; inhibition, % at 13.3 µM; Dual specificity protein phosphatase 3 (Homo sapiens), P51452; in the data active = inhibition above about 50%
Target sequence (P51452 whole entry, looked up): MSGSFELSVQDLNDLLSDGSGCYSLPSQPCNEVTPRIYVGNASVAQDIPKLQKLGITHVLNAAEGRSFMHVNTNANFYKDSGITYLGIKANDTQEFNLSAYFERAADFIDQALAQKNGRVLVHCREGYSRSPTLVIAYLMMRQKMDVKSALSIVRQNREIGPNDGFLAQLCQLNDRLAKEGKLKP
MazF activator – activators of E. coli MazEF toxin-antitoxin RNase, primary screen, biochemical, fluorescence, uHTS | FAM/BHQ RNA-DNA oligo cleavage fluorescence, 5 h | Endoribonuclease toxin MazF (Escherichia coli (strain K12)), P0AE70 | 350,000 tested, 0.32% active | activation, % at 20 µM; in the data active = activation above about 50%
Target sequence (P0AE70 whole entry, looked up): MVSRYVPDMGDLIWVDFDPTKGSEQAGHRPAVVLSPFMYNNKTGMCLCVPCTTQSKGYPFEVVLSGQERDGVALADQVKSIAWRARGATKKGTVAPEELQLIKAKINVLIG
PrPC surface inh – inhibitors of human cell surface prion protein PrPC, primary screen, cell-based, TR-FRET; Major prion protein (Homo sapiens), P04156; TR-FRET read-out; inhibition, % at 13.8 µM; 370,000 tested, 0.43% active; in the data active = inhibition above about 24%
Y pestis TopoI – Yersinia pestis topoisomerase I inhibitors, primary screen, biochemical, cleavage product accumulation, plate reader, single point; DNA topoisomerase I (Yersinia pestis CO92); Y. pestis Topo-I cleavage product accumulation; activity, % at 10 µM; 360,000 tested, 0.064% active; AID 504884, 2011; in the data active = activity above about 50%, passing the limit was not always enough
Each line names hits and unclear results; the compound was inactive in the other large screens.

C/C=C/C=C/C(=O)N1C[C@H](C)N(C)C[C@H]1C	none (no result: BH1578 lux ind, VHR inh abs, MazF activator, Y pestis TopoI)
CC(C)Cn1cnc2c(=O)oc3ccccc3c21	none
O=C(N/C(=C\c1ccccc1)C(=O)N1CCCCC1)c1ccco1	none
O=C(NCc1ccccc1)C(c1cccc2ccccc12)n1c(=O)c(-c2ccccc2)nc2ccccc21 (centres undefined)	none (no result: BH1578 lux ind, VHR inh abs, MazF activator, Y pestis TopoI)
Cc1ccc(C2C3CN(C(C)C)CC=C3C(C#N)=C(N)C2(C#N)C#N)cc1 (centres undefined)	MazF activator 156.0
CC(NC(=O)c1ccccc1Cl)C(=O)OCc1cn2cc(Cl)ccc2n1 (centres undefined)	none (no result: VHR inh abs)
CN(C)c1ccc2c(c1)OC(N)=C(C#N)C2c1cccc(F)c1 (centres undefined)	MazF activator 51.6 (no result: CCHF vOTU inh, PrPC surface inh)
CCN1C(=O)/C(=C2\C=Cc3cc(C)ccc3N2CC)OC1=S	MazF activator 114
Cc1sc(NC(=O)COc2cccc(-n3cnnn3)c2)c(C#N)c1C	MazF activator 119.6
CCOc1ccc(/C=C/C(=O)Oc2ccccc2)cc1	VHR inh abs 52.0
Nc1ccccc1-c1ccccc1N	none
Nc1ccc(O)c([N+](=O)[O-])c1	none (no result: VHR inh abs)
COc1cc(CCC(=O)NCCc2ccc(F)cc2)cc(OC)c1OC	none
CC(=O)COc1ccc2c(-c3ccccc3)cc(=O)oc2c1C	none
O=C(COc1ccc2cc(Br)ccc2c1Br)N1CCOCC1	Y pestis TopoI 53.1
COc1ccc(NS(=O)(=O)c2cc(C(=O)N(C)CCc3ccccn3)ccc2Cl)cc1	none (no result: VHR inh abs)
CC1CCCCN1CCCNC(=O)CN1C(=O)CSc2ccc(S(=O)(=O)N3CCOCC3)cc21 (centres undefined)	VHR inh abs 50.2
CN(C)CCNc1oc(-c2cccc(Cl)c2)nc1C#N	VHR inh abs 51.2
COc1ccc(N2C(=O)NC3CC2(C)Oc2ccc(Cl)cc23)cc1OC (centres undefined)	none
CC(C)/C=C1\CC/C(=C\c2ccc(N(C)C)cc2)C1=O	MazF activator 419.4
Cc1cccc[n+]1C1C(c2ccccc2)C(C#N)=C(C(=C=[N-])C#N)NC1(O)C1CC1 (centres undefined)	none (no result: CCHF vOTU inh, PrPC surface inh)
COc1ccc2cc(-c3cccc4[nH]cc(C)c34)ccc2c1	none (no result: BH1578 lux ind, VHR inh abs, MazF activator, Y pestis TopoI)
O=C(Nc1cc(Sc2ccccn2)cc([N+](=O)[O-])c1)c1cccc(F)c1	MazF activator 51.6
COC(=O)CSc1nc(SCc2ccc(C)cc2)nc2c1CCCC2	Y pestis TopoI 58.2
c1ccc2c(c1)[IH]c1ccccc1-2	PrPC surface inh 35.3 (no result: VHR inh abs)
Oc1ccc(CCNc2ncnc3ccc(Cl)cc23)cc1	PrPC surface inh 36.2
Cc1ccc(C=C2C(=O)c3ccccc3C2=O)o1	MazF activator 91.3
O=C(NC1CCCC1)C1CCCN(C(=O)Nc2ccccc2)C1 (centres undefined)	none
COc1ccc(C(=O)OCCCN(C)C2CN(Cc3cn(Cc4ccccc4F)nn3)S(=O)(=O)C2)cc1OC (centres undefined)	none (no result: BH1578 lux ind, VHR inh abs, MazF activator, Y pestis TopoI)
O=C(C1CCC1)N1CCc2cc(S(=O)(=O)N3CCN(c4ccccn4)CC3)ccc21	Y pestis TopoI 55.0 (no result: CCHF vOTU inh, PrPC surface inh)
CC1=NN(c2ccc(Cl)cc2)C(=O)C1C(c1ccccc1O)c1c(C)[nH]n(-c2ccc(Cl)cc2)c1=O (centres undefined)	none (no result: CCHF vOTU inh, PrPC surface inh)
COc1ccc(OC)c(C2C3CN(C(C)C)CC=C3C(C#N)=C(N)C2(C#N)C#N)c1 (centres undefined)	none
CC(C(=O)Nc1ccc(S(=O)(=O)N2CCCC2)cc1)N1CCCC(C(N)=O)C1 (centres undefined)	none (no result: VHR inh abs)

Bioassay records deposited in PubChem BioAssay by several laboratories.
